Screening results deposited in PubChem by National Center for Advancing Translational Sciences (NCATS).
The list is not random: actives were taken first. Their share in the collection is about 1.2%.
Giardia FBPA inh-1 = qHTS Assay for Inhibitors of Fructose-1,6-bisphosphate Aldolase from Giardia Lamblia; A8B2U2; purified Giardia FBPA; Potency, µM (doses to about 59.6 µM), for the others: top-dose activity, negative = inhibition, usual class: inhibitors; 290,000 compounds, 0.71% hits; also: % is scaled to controls: 0 for no effect and ±100 for the full control effect; nearly all actives have a fitted effect of over 55% in size
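Giardia FBPA (40 nM reagent) was preincubated 10 min at RT with compound (up to 57.5 uM final), then substrate plus GAPDH/TPI/NAD/arsenate coupling system with diaphorase/resazurin was added; resorufin fluorescence (525/598 nm) was read after 20 min.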
AMA1 RON2 block = qHTS for Inhibitors of AMA1-RON; Towards Development of Antimalarial Drug Lead: Primary Screen; AlphaScreen AMA1-biotinylated RON2 peptide binding; Potency, µM (doses to about 58.2 µM), for inactives: top-dose activity change, negative = inhibition, hits mostly inhibitors; 360,000 compounds, 0.2% hits;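 also: 0% = vehicle wells and -100% = peptide control; nearly all actives have a fitted effect of over 45% in size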
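AMA1 (3D7) with his tag at 25 nM final met compounds first, then biotinylated RON2 peptide at 25 nM; detection used donor plus acceptor beads, 10 µg/mL apiece, read by AlphaScreen after 30 min at room temperature.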
LmPK inhibitor = qHTS Assay for Inhibitors of Leishmania Mexicana Pyruvate Kinase (LmPK); 290,000 compounds, 0.37% hits; purified LmPK, Kinase-Glo ATP luminescence, 1 h; AID 1721, 2009; Potency, µM (top dose mostly 57.5 µM), for the others: at the highest dose activity change, negative = inhibition, hits mostly inhibitors; Q27686; also: % is scaled to controls: 0 for no effect and ±100 for the full control effect
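0.1 nM LmPK, 0.5 mM PEP, 0.1 mM ADP; 50 mM imidazole pH 7.2, 7 mM MgCl2, 50 mM KCl; 1 h RT. Kinase-Glo luminescence readout, normalized to no-enzyme (full inhibition) and uninhibited wells.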
NS1 inh = qHTS Assay for Inhibitors of Influenza NS1 Protein Function | Potency, µM (highest dose often 46.1 µM), without a hit: at the top dose activity, positive = more growth | 270,000 compounds, 0.4% hits; calls by dose curve; also: actives are rising curves; nearly all actives have a fitted effect of over 50% in size
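In this qHTS, NS1 from influenza A is expressed in budding yeast, where it slows growth. Cells are switched from glucose to 2% galactose medium (pH 6.0, -URA), treated with compound, and growth recovery is read at OD600.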
Tb PYK inh = qHTS of Trypanosoma Brucei Inhibitors; pyruvate kinase (Trypanosoma brucei), Q57TT1; 410,000 compounds, 0.12% hits; Potency, µM (top dose mostly 76.8 µM), inactives show top-dose activity, negative = inhibition, actives largely listed as inhibitors; TbPYK enzyme, Kinase-Glo Plus ATP luminescence, 45 min; also: % is scaled to controls: 0 for no effect and ±100 for the full control effect; nearly all actives have a fitted effect of over 50% in size
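TbPYK + substrate in 50 mM TEA pH 7.2, 100 mM KCl, 10 mM MgCl2, 0.05% BSA, 0.01% Tween-20; cpd pinned; ADP 130 uM final; 45 min RT; Kinase-Glo Plus 10 min; luminescence endpoint.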
Giardia growth = qHTS Assay for Inhibitors of Fructose-1,6-bisphosphate Aldolase from Giardia Lamblia: Giardia lamblia growth inhibition. AID 2785, 2010. Giardia lamblia trophozoite growth inhibition. shares compounds with Giardia FBPA inh-1. Potency, µM (doses to about 57.5 µM), without a hit: top-dose activity change, negative = inhibition, usual class: inhibitors. 1,500 compounds, 5% hits;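 also: trophozoites exposed to compound for 48 h at 37 °C; % is scaled to controls: 0 for no effect and ±100 for the full control effect; nearly all actives have a fitted effect of over 70% in size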
Mammal cell tox = qHTS Assay for Inhibitors of Fructose-1,6-bisphosphate Aldolase from Giardia Lamblia: Mammalian cellular toxicity; shares compounds with Giardia FBPA inh-1; mammalian cell viability counter-screen, qHTS; Potency, µM (doses to about 57.5 µM), without a hit: at the top dose viability change, negative = toxicity, most hits filed as inhibitors; 1,500 compounds, 4% hits; AID 2786, 2010;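 also: Chinese hamster ovary cells used as mammalian cytotoxicity surrogate; viability measured as cellular ATP by luminescence; compound exposure lasted 48 h before reading; % is scaled to controls: 0 for no effect and ±100 for the full control effect; nearly all actives have a fitted effect of over 60% in size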
Giardia FBPA inh-2 = qHTS Assay for Inhibitors of Fructose-1,6-bisphosphate Aldolase from Giardia Lamblia: Primary screen confirmation; shares compounds with Giardia FBPA inh-1; purified Giardia aldolase enzyme activity, qHTS; Potency, µM (titrated, usually from 57.5 µM), inactives show at the highest dose activity change, negative = inhibition, actives largely listed as inhibitors; 1,500 compounds, 5% hits; also: % is scaled to controls: 0 for no effect and ±100 for the full control effect; nearly all actives have a fitted effect of over 45% in size
Rabbit FBPA inh = qHTS Assay for Inhibitors of Fructose-1,6-bisphosphate Aldolase from Giardia Lamblia: Rabbit FBPA Selectivity. shares compounds with Giardia FBPA inh-1. Rabbit muscle FBPA enzyme inhibition, selectivity counter-screen. Potency, µM (top dose mostly 57.5 µM), for the others: at the top dose activity, negative = inhibition, actives largely listed as inhibitors. 1,500 compounds, 4% hits; also: % is scaled to controls: 0 for no effect and ±100 for the full control effect; nearly all actives have a fitted effect of over 60% in size
Target sequence (P00883 whole entry, looked up): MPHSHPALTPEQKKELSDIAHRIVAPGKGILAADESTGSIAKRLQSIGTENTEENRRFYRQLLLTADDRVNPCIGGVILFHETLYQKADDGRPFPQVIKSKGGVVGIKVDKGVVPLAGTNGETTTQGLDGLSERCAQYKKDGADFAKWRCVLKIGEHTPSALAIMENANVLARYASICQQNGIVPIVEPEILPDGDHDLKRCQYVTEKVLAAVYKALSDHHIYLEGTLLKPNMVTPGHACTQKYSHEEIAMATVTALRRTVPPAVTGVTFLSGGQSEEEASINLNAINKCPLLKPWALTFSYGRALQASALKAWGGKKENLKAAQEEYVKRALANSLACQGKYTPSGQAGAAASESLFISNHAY
GAPDH counter = qHTS Assay for Inhibitors of Fructose-1,6-bisphosphate Aldolase from Giardia Lamblia: Coupling assay counterscreen confirmation. shares compounds with Giardia FBPA inh-1. 1,500 compounds, 6% hits. GAPDH coupling enzyme counterscreen, biochemical, qHTS. Potency, µM (doses to about 57.5 µM), for the others: top-dose activity change, negative = inhibition, usual class: inhibitors; also: % is scaled to controls: 0 for no effect and ±100 for the full control effect; nearly all actives have a fitted effect of over 55% in size
Active calls of the source: *; u = inconclusive; x = no result given; [ ] = remark or other dose. Unless noted, calls follow the shape of the dose curve; as a rule, active = well fitted curve in the direction sought with a large enough effect; inconclusive = small, poorly fitted or top-dose-only effect, or another doubt; inactive = no such curve, though single readings can be large; an effect the other way counts as inactive or inconclusive. Potency is read from the fitted curve at half-maximal effect.

SMILES	Giardia FBPA inh-1	AMA1 RON2 block	LmPK inhibitor	NS1 inh	Tb PYK inh	Giardia growth	Mammal cell tox	Giardia FBPA inh-2	Rabbit FBPA inh	GAPDH counter
C=CCc1cc(Cl)ccc1OCCNCCN1CCOCC1	u	-21%	-3%	0%	-13%	x	x	x	x	x
CNC(=O)NC(=S)NC(=O)c1ccccc1Cl	u	16%	0%	x	4%	x	x	x	x	x
COc1ccc(C)cc1-n1[nH]nnc1=S	14µM*	-12%	3%	0%	-17%	-47%	16%	3%	7%	13%
O=C(CSc1n[nH]c(-c2ccccc2)n1)c1ccc(O)c(O)c1	8.9µM*	13%	8%	-14%	-11%	-18%[10.4 µM]	-16%	-28%	-24%	-13%
Cc1cc(C)nc(NN2C(=O)C=CC2=O)n1	5µM*	95%	-4%	4%	-17%	u	-6%	1%	-1%	-1%
COCC(=O)N/N=C/c1c(C)[nH]n(-c2ccccc2)c1=O	7.1µM*	50%	18%	x	-2%	23%	-1%	-6%	-4%	2%
NC(=O)NC(=O)CC1S/C(=N/N=C2\CSC(=O)N2)NC1=O (stereo unspecified)	13µM*	-89%	-2%	6%	0%	-23%	-1%	-14%	-6%	-13%
CC(=O)c1c(C)nc(-c2ccc(Cl)cc2)nc1N	5µM*	-10%	-3%	x	-1%	-29%[38.3 µM]	4%	9%	15%	0%
Nc1nc2c(s1)COc1ccccc1-2	-7%	15%	4%	-65%	-18%	x	x	x	x	x
CC(=O)c1c(C)nc(-c2ccc(Cl)cc2)nc1N=CN(C)C	u	-2%	7%	-12%	0%	x	x	x	x	x
CN(c1ccccc1)S(=O)(=O)c1ccc(C(=O)Nc2nnc(C3CC3)o2)cc1	4.5µM*	107%	7%	x	-3%	-14%[38.3 µM]	u	-4%	7%	-6%
CCCS(=O)(=O)c1nc(S(=O)(=O)c2ccc(C)cc2)c(N(C)Cc2ccccc2)s1	x	x	x	x	-7%	x	x	x	x	x
O=C(Nc1nnc(-c2ccncc2)o1)c1ccccc1	16µM*	34%	7%	x	-23%	8.9µM*	2%	3%	-3%	-4%
Oc1c(Br)cc(Br)cc1CN(Cc1cc(Br)cc(Br)c1O)C1CCCCC1	x	x	x	5%	x	x	x	x	x	x
CCOc1ccc(CCNC(=O)C2CCCN(c3nnc(C)c4c(C)n(-c5ccccc5)nc34)C2)cc1 (stereo unspecified)	x	x	x	x	-3%	x	x	x	x	x
